# PubChem BioAssay (Tox21)
# Several values for one entry are separate records, joined by “and”; a condition that tells them apart may be missing. Identical values can stand only once. A number with no mark means an inactive call. Records with an inconclusive call do not appear. A call without a number means that no potency is given here. Activity calls are given as the source filed them. Calls come from the whole dose curve.
# Molecular target: Acetylcholinesterase (Homo sapiens) (UniProt P22303)
# Sequence (P22303 whole entry, looked up): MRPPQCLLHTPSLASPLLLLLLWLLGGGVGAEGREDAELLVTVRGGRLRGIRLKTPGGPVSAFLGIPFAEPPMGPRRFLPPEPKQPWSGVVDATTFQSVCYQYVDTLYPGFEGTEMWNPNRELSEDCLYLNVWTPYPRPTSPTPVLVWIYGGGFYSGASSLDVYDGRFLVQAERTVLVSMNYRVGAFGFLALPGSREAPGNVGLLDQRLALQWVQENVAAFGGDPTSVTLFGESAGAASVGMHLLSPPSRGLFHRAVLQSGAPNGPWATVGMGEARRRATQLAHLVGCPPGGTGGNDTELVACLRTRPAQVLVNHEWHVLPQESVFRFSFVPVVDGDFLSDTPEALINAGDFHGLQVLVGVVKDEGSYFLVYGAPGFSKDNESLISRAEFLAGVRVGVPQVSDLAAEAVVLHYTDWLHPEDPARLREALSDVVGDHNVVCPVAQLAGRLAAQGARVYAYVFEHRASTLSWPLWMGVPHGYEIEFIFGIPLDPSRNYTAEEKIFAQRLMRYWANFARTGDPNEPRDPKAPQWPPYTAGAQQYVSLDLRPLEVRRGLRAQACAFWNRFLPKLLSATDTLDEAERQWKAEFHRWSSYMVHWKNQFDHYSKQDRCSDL
# Test: Acetylcholinesterase (AChE) small molecule antagonists: colormetric cell-based qHTS assay (AID 1347395); note: nearly all actives have a fitted effect of over 30% in size
# Details: SH-SY5Y cells AChE activity, colorimetric (Ellman); series mostly up to 115 µM
# How it was run: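 Colorimetric read-out: DTNB detects thiocholine released when cellular AChE in SH-SY5Y cells hydrolyses acetylthiocholine. Cells attached overnight, received compound for 30 min at 37 C, then substrate mix for 90 min at 37 C.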
# Potency is the fitted concentration of half-maximal effect.
Structure (SMILES),Potency,"activity, negative = inhibition"
OC[C@H]1O[C@@H](Oc2ccc(O)cc2)[C@H](O)[C@@H](O)[C@@H]1O,inactive,
CCCCCCCCCCCCOC(=O)c1cc(O)c(O)c(O)c1,inactive,
CC1=CC(=O)CC(C)(C)C1,inactive,
C[C@](N)(Cc1ccc(O)cc1)C(=O)O,,-0.0506% [at 10.5 µM]
CCCc1c2oc(C(=O)O)cc(=O)c2cc2c(=O)cc(C(=O)O)n(CC)c12,inactive,
Cc1ccc(O)c(C(C)(C)C)c1,inactive,
O=[N+]([O-])c1cc[n+]([O-])cc1,inactive,
C/C(=C(/OCCOc1ccc(Cl)cc1)c1ccc(Cl)cc1Cl)n1ccnc1,inactive,
CCCCCCCCCCCCSC#N,inactive,
COC(=O)N[C@H](C(=O)N[C@@H](Cc1ccccc1)[C@@H](O)CN(Cc1ccc(-c2ccccn2)cc1)NC(=O)[C@@H](NC(=O)OC)C(C)(C)C)C(C)(C)C,inactive,
CCC(=O)Nc1ccc(O)cc1,inactive,
CCOC(=O)OC(C)OC1=C(C(=O)Nc2ccccn2)N(C)S(=O)(=O)c2ccccc21 (stereo not given),inactive,
OC1CCCc2ccccc21 (stereo not given),inactive,
CC/C=C\C#N,inactive,
[Cl][Nd]([Cl])[Cl],inactive,
CCCCCCC(=O)O,inactive,
C=C(C)C1CC=C(C)C(OC(C)=O)C1 (stereo not given),inactive,
COCC(=O)Nc1c(I)c(C(=O)NCC(O)CO)c(I)c(C(=O)N(C)CC(O)CO)c1I (stereo not given),inactive,
c1ccc(Sc2ccccc2)cc1,inactive,
O=C1CCCCC1C1CCCCC1 (stereo not given),inactive,

Structure (SMILES),Potency,"activity, negative = inhibition"
COc1ccc(/C(C)=C/C(=O)O)c(OC)c1,inactive,
CC(C)(C)CC(C)(C)c1ccc(Nc2ccc(C(C)(C)CC(C)(C)C)cc2)cc1,,-3.03% [at 10.5 µM]
NCCCN1CCN(CCCN)CC1,inactive,
CCCC(C)CCC(C)=O (stereo not given),inactive,
C=CC(=O)OCC(O)COc1ccccc1 (stereo not given),inactive,
CCCC(=O)O,inactive,
C/C(Cl)=C/CCl,inactive,
CCCCC(=O)OCC(=O)[C@H]1[C@H](C)C[C@H]2[C@@H]3C[C@H](F)C4=CC(=O)C=C[C@]4(C)[C@@]3(F)[C@@H](O)C[C@@]21C,inactive,
Cc1ccc(O)c2ncccc12,inactive,
CCCC/C=C/C=C\C=O,inactive,
NC(=S)NC(N)=S,inactive,
CC(C)OCC1CO1 (stereo not given),inactive,
OC12N=C(c3ccccc3)SC1Cc1cc(Cl)ccc12 (stereo not given),inactive,
O=c1c(O)c(O)c1=O,inactive,
O=C1c2ccccc2C(=O)C1c1ccc(Br)cc1,inactive,
CCCCCCCC/C=C\CCCCCCCCOCCO,inactive,
CCCCC(=O)O[C@]1(C(=O)CO)CC[C@H]2[C@@H]3CCC4=CC(=O)CC[C@]4(C)[C@H]3[C@@H](O)C[C@@]21C,inactive,
CC(C)=CC1CC(C)CCO1 (stereo not given),inactive,
Nc1ccc(N)c(Cl)c1,8.92 µM (active) and 22.4 µM (active),
CC(C)(C)C(=O)C(Oc1ccc(Cl)cc1)n1ccnc1 (stereo not given),inactive,

# Molecular target: Acetylcholinesterase (Homo sapiens) (UniProt P22303)
# Test: Acetylcholinesterase (AChE) small molecule antagonists: enzyme-based qHTS assay (AID 1347397); note: nearly all actives have a fitted effect of over 55% in size
# Details: Potency: AChE enzyme activity inhibition; outcome: AChE enzyme activity inhibition; series mostly up to 115 µM
# How it was run: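 First, recombinant human AChE (50 mU/mL as dispensed) received test compound or DMSO. Second, plates stood 30 min at room temperature. Third, DTNB and acetylthiocholine were added, followed by 10 min at room temperature and colorimetric detection.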
Structure (SMILES),Potency,"activity change, negative = inhibition"
OC[C@H]1O[C@@H](Oc2ccc(O)cc2)[C@H](O)[C@@H](O)[C@@H]1O,inactive,
CCCCCCCCCCCCOC(=O)c1cc(O)c(O)c(O)c1,35.4 µM (active) and 39.9 µM (active),
CC1=CC(=O)CC(C)(C)C1,inactive,
C[C@](N)(Cc1ccc(O)cc1)C(=O)O,,0.139% [at 10.5 µM]
CCCc1c2oc(C(=O)O)cc(=O)c2cc2c(=O)cc(C(=O)O)n(CC)c12,inactive,
Cc1ccc(O)c(C(C)(C)C)c1,inactive,
O=[N+]([O-])c1cc[n+]([O-])cc1,inactive,
C/C(=C(/OCCOc1ccc(Cl)cc1)c1ccc(Cl)cc1Cl)n1ccnc1,inactive,
CCCCCCCCCCCCSC#N,inactive,
COC(=O)N[C@H](C(=O)N[C@@H](Cc1ccccc1)[C@@H](O)CN(Cc1ccc(-c2ccccn2)cc1)NC(=O)[C@@H](NC(=O)OC)C(C)(C)C)C(C)(C)C,inactive,
CCC(=O)Nc1ccc(O)cc1,inactive,
CCOC(=O)OC(C)OC1=C(C(=O)Nc2ccccn2)N(C)S(=O)(=O)c2ccccc21 (stereo not given),inactive,
OC1CCCc2ccccc21 (stereo not given),inactive,
CC/C=C\C#N,inactive,
[Cl][Nd]([Cl])[Cl],inactive,
CCCCCCC(=O)O,inactive,
C=C(C)C1CC=C(C)C(OC(C)=O)C1 (stereo not given),inactive,
COCC(=O)Nc1c(I)c(C(=O)NCC(O)CO)c(I)c(C(=O)N(C)CC(O)CO)c1I (stereo not given),inactive,
c1ccc(Sc2ccccc2)cc1,inactive,
O=C1CCCCC1C1CCCCC1 (stereo not given),inactive,

Structure (SMILES),Potency,"activity change, negative = inhibition"
COc1ccc(/C(C)=C/C(=O)O)c(OC)c1,inactive,
CC(C)(C)CC(C)(C)c1ccc(Nc2ccc(C(C)(C)CC(C)(C)C)cc2)cc1,,-6.81% [at 10.5 µM]
NCCCN1CCN(CCCN)CC1,inactive,
CCCC(C)CCC(C)=O (stereo not given),inactive,
C=CC(=O)OCC(O)COc1ccccc1 (stereo not given),inactive,
CCCC(=O)O,inactive,
C/C(Cl)=C/CCl,inactive,
CCCCC(=O)OCC(=O)[C@H]1[C@H](C)C[C@H]2[C@@H]3C[C@H](F)C4=CC(=O)C=C[C@]4(C)[C@@]3(F)[C@@H](O)C[C@@]21C,inactive,
Cc1ccc(O)c2ncccc12,inactive,
CCCC/C=C/C=C\C=O,inactive,
NC(=S)NC(N)=S,inactive,
CC(C)OCC1CO1 (stereo not given),inactive,
OC12N=C(c3ccccc3)SC1Cc1cc(Cl)ccc12 (stereo not given),inactive,
O=c1c(O)c(O)c1=O,inactive,
O=C1c2ccccc2C(=O)C1c1ccc(Br)cc1,inactive,
CCCCCCCC/C=C\CCCCCCCCOCCO,inactive,
CCCCC(=O)O[C@]1(C(=O)CO)CC[C@H]2[C@@H]3CCC4=CC(=O)CC[C@]4(C)[C@H]3[C@@H](O)C[C@@]21C,inactive,
CC(C)=CC1CC(C)CCO1 (stereo not given),inactive,
Nc1ccc(N)c(Cl)c1,8.92 µM (active) and 8.94 µM (active),
CC(C)(C)C(=O)C(Oc1ccc(Cl)cc1)n1ccnc1 (stereo not given),inactive,
